For 26 molecules, growth results are on record in PubChem BioAssay (NCI).

This is part of a sample that, as a whole, favours compounds with a hit. Of some 83,000 tested, about 20% had one in any assay.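 48-hour exposure, single concentration, 96-well plates; percent growth endpoint where 0 means no net growth. Active: below 10.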 A number with no mark means an inactive call. Calls of active or inactive are those of the source.

The assay has as its system MDA-MB-468 breast. Nature of the assay: NCI-60 one-dose screen, 48 h (100 = growth as untreated, 0 = no growth, -100 = all killed). The note with it: 10 µM unless noted.
With `COc1ccc(/C=C\c2cc(OC)c(OC)c(OC)c2)cc1OCC(=O)Nc1ccc2nc(C)sc2c1`, the growth was 7.78% (active).

`CCN(C)S(=O)(=O)Nc1cccc(Nc2ncnc3cc(NC(=O)CCl)ccc23)c1Cl`: the growth is 9.82% (active).

Take `Cc1ccc(-c2nc([P+](c3ccccc3)(c3ccccc3)c3ccccc3)c(N3C[C@H]4C[C@H](C3)c3cccc(=O)n3C4)o2)cc1`: the growth is -9.01% (active).

As to `Nc1ccccc1-c1n[nH]c(=O)[nH]c1=O`, the growth is 135%.

For the molecule `Cc1ccccc1CNc1ncnc2[nH]ncc12`, the growth is 87.7%.

Turning to `Nc1nc(N)c2nc(CNc3ccc(C(=O)CC(CCC(=O)O)C(=O)O)cc3)cnc2n1` (stereo unspecified), the growth is 65.4%.

`C#CCOc1ccc(C(Nc2ccc(OC)cc2)c2nnnn2C2CCCCC2)cc1` (stereo unspecified): the growth is 101%.

Regarding `C/C(=C(\c1ccc(OCCCN(C)C)cc1)c1ccc(OC(=O)Cc2ccccc2)cc1)c1ccc(Cl)cc1`, the growth is 84.1%.

As to `COc1ccc(/C=C/C(=O)c2cccc(B(O)O)c2)cc1O`, the growth is 34.9%.

Take `COc1ccc(-c2cc3c(nn2)-c2ccccc2C3=O)cc1`: the growth was -4.8% (active).

For the molecule `CCNCCCn1c2c(c3cc(OC)c(OC)cc3c1=O)C(=O)c1cc(OC)cnc1-2`, the growth was 5.95% (active).

As for `Nc1c(C(=O)Nc2cccc(Cl)c2)sc2nc3c(cc12)C(O)CCC3` (stereo unspecified), the growth was 39.5%.

For `N#CN1CC[C@H](C(=O)Nc2cc3cc(C(N)=O)ccc3cn2)C1`, the growth is -46.2% (active).

Turning to `CC(C)=CCc1cc(O)c(O)c2oc3cc(O)cc(O)c3c(=O)c12`, the growth is 123%.

Consider `CCCCCCNC(=O)Nc1ccc2cc3ccc(NC(=O)NCCCCCC)cc3nc2c1`, for which the growth is 18.6%.

For `COc1ccc(NC(=O)[C@H](C)NC(=O)OC(C)(C)C)cc1C(=O)Nc1cccc(-c2cc(=O)c3c(OC)c(OC)c(OC)cc3o2)c1`, the growth is 4.39% (active).

Turning to `Cc1ccc([N+](=O)[O-])cc1Br`, the growth is 98.1%.

As to `O=C1C(Nc2ccccn2)=C(I)C(=O)c2ncccc21`, the growth is -70.1% (active).

With `N#C/C(=C\c1ccc2c(c1)OCO2)n1nnc2cc(F)c(F)cc21`, the growth was 6.05% (active).

`CCOC(=O)c1ccc(NC(=O)Nc2nccs2)cc1`: the growth was -30.4% (active).

For the molecule `O=C(NO)c1ccc(Cn2c(=O)n(CCc3ccccc3)c(=O)c3ccccc32)cc1`, the growth was 40.9%.

Take `Nc1nc2c(c3ncccc13)C(c1ccccc1)Cc1ncccc1-2` (stereo unspecified): the growth is 55.8%.

On to `COc1cc(/C=C\c2cc(/C=C\c3ccc(O)c(OC)c3)n(C(=O)COc3ccc(Cl)cc3Cl)n2)ccc1O`, for which the growth was 12.5%.

As to `CCCCN1C(=O)/C(=c2\sc3n(c2=O)C2C(NN=3)N(CC)C(=O)N2CC)c2cccc(C)c21` (stereo unspecified), the growth was 12.4%.

In the case of `CCCCC[C@H]1C/C=C2/C(=O)C(Cl)=C[C@@H]2C/C=C\CCCC(=O)O[C@@H](CCCCC)C/C=C2/C(=O)C(Cl)=C[C@@H]2C/C=C\CCCC(=O)O1`, the growth is -46% (active).

As to `CCn1cc(C(=O)O)c(=O)c2cc(F)c(N3CCN(CC(=O)Nc4ccc(/C(C)=N/OC)cc4)CC3)cc21`, the growth was 102%.
